From the supplement of paper PMC10849652
About 8,800 targets were measured; listed, in parts, are those with a hit and a random draw of the rest. About 0.5% of all pairs of compound and target were hits.

Compound: C1=CC2=NC=CN=C2C=C1/C=C/3\C(=O)NC(=O)S3
Experiment: log2 fold change, soluble protein after heating vs DMSO (PISA); higher = thermal stabilisation; K562 lysate, 10 uM; active = over 0.2 and 3.5 SD of the protein, either way, in both replicates (recomputed)
Outline: (§1)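 K562 pellets were dounce-homogenised in PBS pH 7.4 containing 1 mM MgCl2, and the crude extract, at 1 mg/mL protein, was exposed to 10 μM compound for 30 min. Aliquots were heated for 3 min across 48°C-58°C, pooled, brought to 0.5% NP-40 at 4°C and spun at 21,000xg for 90 min, with the supernatant taken as soluble protein. TMTpro 16plex LC-MS/MS with equalised channel sums quantified that protein. Values are log-two fold changes in thermal stability relative to solvent controls, taken from duplicates.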

Chain of UniProt Q9BRN9 (Q9BRN9 whole entry, looked up): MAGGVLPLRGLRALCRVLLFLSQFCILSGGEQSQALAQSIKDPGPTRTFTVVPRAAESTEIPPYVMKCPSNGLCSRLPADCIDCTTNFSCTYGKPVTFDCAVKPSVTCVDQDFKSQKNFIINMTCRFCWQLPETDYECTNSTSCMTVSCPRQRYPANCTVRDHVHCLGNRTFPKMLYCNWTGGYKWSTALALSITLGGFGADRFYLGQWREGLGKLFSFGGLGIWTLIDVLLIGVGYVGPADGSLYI
Chain of UniProt Q9UKE5 (Q9UKE5 whole entry, looked up): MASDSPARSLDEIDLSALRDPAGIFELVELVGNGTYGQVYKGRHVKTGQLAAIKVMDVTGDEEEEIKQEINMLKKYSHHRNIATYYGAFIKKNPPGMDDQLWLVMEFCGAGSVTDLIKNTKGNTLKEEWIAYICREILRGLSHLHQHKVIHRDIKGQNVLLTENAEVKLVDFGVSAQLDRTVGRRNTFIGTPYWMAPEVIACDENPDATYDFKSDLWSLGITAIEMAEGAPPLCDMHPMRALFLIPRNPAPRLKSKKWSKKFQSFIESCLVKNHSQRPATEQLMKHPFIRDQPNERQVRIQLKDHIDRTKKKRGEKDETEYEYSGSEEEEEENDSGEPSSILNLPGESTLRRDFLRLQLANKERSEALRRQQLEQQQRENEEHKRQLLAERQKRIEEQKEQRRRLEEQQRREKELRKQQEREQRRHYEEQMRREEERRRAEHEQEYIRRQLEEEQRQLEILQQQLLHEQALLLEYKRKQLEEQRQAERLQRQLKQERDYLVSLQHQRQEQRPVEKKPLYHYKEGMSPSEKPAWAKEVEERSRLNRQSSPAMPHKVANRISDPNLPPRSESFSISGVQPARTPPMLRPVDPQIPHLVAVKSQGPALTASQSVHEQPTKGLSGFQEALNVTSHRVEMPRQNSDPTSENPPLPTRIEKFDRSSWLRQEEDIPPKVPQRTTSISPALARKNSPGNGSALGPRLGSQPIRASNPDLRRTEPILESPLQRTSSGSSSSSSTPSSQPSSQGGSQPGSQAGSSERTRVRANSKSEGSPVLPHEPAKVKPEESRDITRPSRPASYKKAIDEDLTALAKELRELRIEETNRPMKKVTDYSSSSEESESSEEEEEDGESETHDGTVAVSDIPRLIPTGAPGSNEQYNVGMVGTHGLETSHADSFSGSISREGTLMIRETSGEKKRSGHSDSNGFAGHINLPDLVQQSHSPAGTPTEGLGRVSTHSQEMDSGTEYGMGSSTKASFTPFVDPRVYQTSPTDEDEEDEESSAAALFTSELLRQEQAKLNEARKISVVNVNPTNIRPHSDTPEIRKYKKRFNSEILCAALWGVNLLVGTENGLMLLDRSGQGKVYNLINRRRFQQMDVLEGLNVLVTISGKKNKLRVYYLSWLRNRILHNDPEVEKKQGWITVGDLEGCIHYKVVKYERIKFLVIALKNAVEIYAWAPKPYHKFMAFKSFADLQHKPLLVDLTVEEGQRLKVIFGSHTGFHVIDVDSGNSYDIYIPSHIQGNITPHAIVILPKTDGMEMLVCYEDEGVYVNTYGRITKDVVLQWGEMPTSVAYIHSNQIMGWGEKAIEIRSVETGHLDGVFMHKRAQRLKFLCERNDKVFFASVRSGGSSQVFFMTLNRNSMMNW
Chain of UniProt O43399 (O43399 whole entry, looked up): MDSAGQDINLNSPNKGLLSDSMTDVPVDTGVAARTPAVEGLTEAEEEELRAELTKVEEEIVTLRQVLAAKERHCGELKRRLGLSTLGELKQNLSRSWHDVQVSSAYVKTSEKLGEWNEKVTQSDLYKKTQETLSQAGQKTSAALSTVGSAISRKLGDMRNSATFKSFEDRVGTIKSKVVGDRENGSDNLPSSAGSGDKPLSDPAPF
Chain of UniProt P04350 (P04350 whole entry, looked up): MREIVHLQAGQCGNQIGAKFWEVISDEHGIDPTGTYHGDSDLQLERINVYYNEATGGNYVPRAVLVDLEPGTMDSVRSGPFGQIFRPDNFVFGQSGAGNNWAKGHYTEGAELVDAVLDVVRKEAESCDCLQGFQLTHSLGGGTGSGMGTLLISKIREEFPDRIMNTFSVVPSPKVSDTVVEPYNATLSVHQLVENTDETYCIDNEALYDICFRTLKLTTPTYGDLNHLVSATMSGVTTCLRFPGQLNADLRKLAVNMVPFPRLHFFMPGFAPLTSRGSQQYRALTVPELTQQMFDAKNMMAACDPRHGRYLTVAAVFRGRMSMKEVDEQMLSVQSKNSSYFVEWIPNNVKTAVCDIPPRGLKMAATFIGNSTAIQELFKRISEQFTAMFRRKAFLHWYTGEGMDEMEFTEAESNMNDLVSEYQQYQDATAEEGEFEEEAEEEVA
Chain of UniProt Q14157 (Q14157 whole entry, looked up): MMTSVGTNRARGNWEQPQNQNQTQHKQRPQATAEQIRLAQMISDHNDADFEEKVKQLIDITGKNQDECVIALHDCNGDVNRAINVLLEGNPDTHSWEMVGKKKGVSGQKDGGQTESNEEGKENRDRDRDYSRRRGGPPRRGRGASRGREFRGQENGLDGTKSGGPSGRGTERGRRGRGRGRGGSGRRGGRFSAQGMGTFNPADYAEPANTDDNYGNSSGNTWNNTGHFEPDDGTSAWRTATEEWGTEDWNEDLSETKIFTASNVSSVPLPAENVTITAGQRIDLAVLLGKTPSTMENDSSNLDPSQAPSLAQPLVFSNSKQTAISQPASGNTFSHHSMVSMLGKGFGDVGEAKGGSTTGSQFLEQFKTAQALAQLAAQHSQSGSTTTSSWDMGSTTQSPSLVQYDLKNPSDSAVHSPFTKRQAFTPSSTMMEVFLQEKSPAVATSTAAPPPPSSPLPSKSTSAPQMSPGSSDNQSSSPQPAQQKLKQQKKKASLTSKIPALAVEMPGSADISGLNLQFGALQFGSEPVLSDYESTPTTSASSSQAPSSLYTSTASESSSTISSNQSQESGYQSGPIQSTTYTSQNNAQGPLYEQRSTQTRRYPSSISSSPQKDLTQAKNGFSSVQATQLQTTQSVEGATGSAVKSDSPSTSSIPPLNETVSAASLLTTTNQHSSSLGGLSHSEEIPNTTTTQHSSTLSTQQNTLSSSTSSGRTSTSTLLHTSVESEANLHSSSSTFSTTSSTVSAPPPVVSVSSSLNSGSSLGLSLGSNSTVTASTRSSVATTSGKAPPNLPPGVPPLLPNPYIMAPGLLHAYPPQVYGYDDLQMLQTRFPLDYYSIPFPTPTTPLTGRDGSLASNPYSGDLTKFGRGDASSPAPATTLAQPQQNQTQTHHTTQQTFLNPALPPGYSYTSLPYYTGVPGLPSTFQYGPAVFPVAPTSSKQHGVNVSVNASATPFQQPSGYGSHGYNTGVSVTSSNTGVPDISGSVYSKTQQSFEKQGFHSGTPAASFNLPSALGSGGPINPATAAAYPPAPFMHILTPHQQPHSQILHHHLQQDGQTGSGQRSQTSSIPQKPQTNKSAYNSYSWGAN
Chain of UniProt P21580 (P21580 whole entry, looked up): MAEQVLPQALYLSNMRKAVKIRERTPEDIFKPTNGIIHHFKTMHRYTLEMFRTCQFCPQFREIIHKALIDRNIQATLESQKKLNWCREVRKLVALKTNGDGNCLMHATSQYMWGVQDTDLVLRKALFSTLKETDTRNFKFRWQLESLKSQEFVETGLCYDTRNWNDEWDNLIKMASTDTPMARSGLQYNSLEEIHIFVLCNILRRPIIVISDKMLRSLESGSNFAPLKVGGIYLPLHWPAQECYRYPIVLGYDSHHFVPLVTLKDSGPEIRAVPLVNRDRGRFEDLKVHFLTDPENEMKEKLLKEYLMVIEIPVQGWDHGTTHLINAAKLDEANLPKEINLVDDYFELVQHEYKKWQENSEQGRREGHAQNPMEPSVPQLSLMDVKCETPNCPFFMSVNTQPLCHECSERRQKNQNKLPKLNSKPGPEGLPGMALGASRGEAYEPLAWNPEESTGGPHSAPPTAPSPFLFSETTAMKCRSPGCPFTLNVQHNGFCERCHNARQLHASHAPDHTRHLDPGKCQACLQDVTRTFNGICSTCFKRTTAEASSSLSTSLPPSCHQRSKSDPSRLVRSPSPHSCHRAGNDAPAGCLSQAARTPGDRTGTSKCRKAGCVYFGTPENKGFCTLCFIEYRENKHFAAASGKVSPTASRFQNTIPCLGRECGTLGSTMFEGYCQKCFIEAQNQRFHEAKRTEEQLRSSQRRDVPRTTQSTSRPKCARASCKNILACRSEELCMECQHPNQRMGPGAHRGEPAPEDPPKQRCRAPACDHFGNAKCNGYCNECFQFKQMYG
Chain of UniProt P62328 (P62328 whole entry, looked up): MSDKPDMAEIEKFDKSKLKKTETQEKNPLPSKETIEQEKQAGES
Chain of UniProt Q04726 (Q04726 whole entry, looked up): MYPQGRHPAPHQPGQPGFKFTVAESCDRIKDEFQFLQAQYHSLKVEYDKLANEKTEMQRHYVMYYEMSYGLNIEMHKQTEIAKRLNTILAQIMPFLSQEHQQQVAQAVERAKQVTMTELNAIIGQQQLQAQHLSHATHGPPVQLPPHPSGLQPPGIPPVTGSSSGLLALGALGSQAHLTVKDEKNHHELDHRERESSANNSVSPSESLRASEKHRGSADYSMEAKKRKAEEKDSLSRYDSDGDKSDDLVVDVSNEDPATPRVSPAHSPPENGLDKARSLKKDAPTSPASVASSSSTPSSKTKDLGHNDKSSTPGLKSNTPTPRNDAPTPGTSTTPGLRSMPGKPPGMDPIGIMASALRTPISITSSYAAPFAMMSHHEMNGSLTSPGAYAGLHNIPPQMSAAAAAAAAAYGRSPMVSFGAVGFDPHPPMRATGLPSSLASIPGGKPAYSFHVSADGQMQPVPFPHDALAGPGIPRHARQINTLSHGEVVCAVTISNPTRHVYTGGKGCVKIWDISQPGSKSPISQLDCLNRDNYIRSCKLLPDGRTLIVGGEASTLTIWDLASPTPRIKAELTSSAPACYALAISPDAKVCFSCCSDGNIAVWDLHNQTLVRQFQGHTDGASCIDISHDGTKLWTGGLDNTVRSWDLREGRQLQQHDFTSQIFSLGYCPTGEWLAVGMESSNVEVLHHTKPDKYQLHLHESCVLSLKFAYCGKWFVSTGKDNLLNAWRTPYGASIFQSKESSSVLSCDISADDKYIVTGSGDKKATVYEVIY

log2 fold change, inactive:
TASP1 (UniProt Q9H6P5) -0.102, TPD52L2 isoform 3 (UniProt O43399) -0.028, TUBA4A (UniProt C9JQ00) -0.18, TFPT (UniProt P0C1Z6) -0.186, TNFAIP3 (UniProt P21580) 0.03, TENM4 (UniProt Q6N022) -0.334, TNIK isoform 5 (UniProt Q9UKE5) 0.008, TUBB4A (UniProt P04350) -0.016, TM2D3 (UniProt Q9BRN9) -0.068, TLE3 isoform 5 (UniProt Q04726) 0.237, UBAP2L isoform 1 (UniProt Q14157) 0.081, TRPM4 (UniProt Q8TD43) -0.094, TMSB4X (UniProt P62328) -0.031, TCF20 (UniProt Q9UGU0) 0.039, TMPO isoform 2 (UniProt P42167) 0.143, TUBGCP5 (UniProt Q96RT8) 0.024, THAP9 (UniProt Q9H5L6) 0.01

Compound: C1=CC=C(C=C1)C2=NC(=C(N2)C3=CC=NC=C3)C4=CC(=C(C=C4)Cl)O
Experiment: as above
Outline: as §1

log2 fold change, inactive:
TMEM132A isoform 2 (UniProt Q24JP5) -0.064, TASP1 (UniProt Q9H6P5) -0.022, TPD52L2 isoform 3 (UniProt O43399) -0.049, TPM3 isoform 3 (UniProt P06753) -0.033, TMEM154 (UniProt Q6P9G4) 0.01, UBR4 isoform 4 (UniProt Q5T4S7) 0.136, TNFAIP3 (UniProt P21580) -0.049, TRAF7 (UniProt Q6Q0C0) -0.026, TNIK isoform 5 (UniProt Q9UKE5) 0.134, TCF3 isoform 2 (UniProt P15923) 0.154, TUBB4A (UniProt P04350) -0.066, TM2D3 (UniProt Q9BRN9) 0.205, TSPAN3 (UniProt O60637) 0, TLE3 isoform 5 (UniProt Q04726) 0.06, UBAP2L isoform 1 (UniProt Q14157) -0.367, TCF4 (UniProt P15884) 0.005, TRPM4 (UniProt Q8TD43) 0.004, TMSB4X (UniProt P62328) 0.002, TXNRD2 isoform 3 (UniProt Q9NNW7) 0.14, TEDC1 (UniProt Q86SX3) 0.05, U2AF1L5 (UniProt P0DN76) -0.066, TMC1 (UniProt Q8TDI8) -0.072, UCP2 (UniProt P55851) 0.011, TUBGCP5 (UniProt Q96RT8) 0.013, THAP9 (UniProt Q9H5L6) 0.028
